Experimental data as given in PubChem BioAssay AID1508600 (Functional Genomics Laboratory (NCATS/FGL), 2020).
Out of some 53,000 sequences screened, about 3,700 (7%) were called active.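 How the source made its calls: active means gene knockdowns whose robust z-score for IL-1 alpha signal is at least 2 or at most -2, so actives lie on both sides; inactive means the rest.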 The entries come from a sample that favours actives as a whole.

Assay: Components of the Cytosolic LPS Sensing Pathway: Gene Identification via Genome-wide siRNA Screen;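 further: robust z of the log signal after scaling to non-targeting control siRNA wells of the plate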
Conditions: RAW264.7 macrophages, IL-1a HTRF, actives lie on both sides, screened at 100 nM (by protocol), cells primed 5 h with Pam3CSK4 first
Outline: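 Read-out: IL-1a HTRF on supernatant, divided by plate negative-control median ×100, log-transformed and converted to robust z-score. Cells were RAW264.7 given 100 nM siRNA, Pam3CSK4-primed 5 hours, then LipidA-transfected 24 hour.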

Sequence	z-score
GGAAACUCCGUCCCAAUUGTT against Trim68	1.39 (inactive)
GGACAAGUACAGGUUCCUATT against Vrk3	0.536 (inactive)
GGAAACCAGAAAAACUGAATT against Parg	0.653 (inactive)
GGUGCCAUUGAUUCUGUAGTT against Smim10l2a	-0.807 (inactive)
GGACAAUUAACGAUCCCACTT against Pdxp	-2.58 (active)
GGAAGAUGCACAUCUGGACTT against Enoph1	-0.55 (inactive)
GGGUUUCCACAGACAAUGUTT against V1rg10	-0.837 (inactive)
UCACCAUCUUGAAGAUUCGTT against Olfr486	-0.792 (inactive)
GGAAAUGCCAUUUGAUUUGTT against Rfpl4	0.599 (inactive)
GGCCAUCCAAGCAUGAGUUTT against Rbfa	1.37 (inactive)
GGUUAUCAAAGCUAAGAAUTT against Ifi209	-0.0859 (inactive)
CGGUACAAAUGAUUUCUGATT against Pcolce2	2.04 (active)
GCACAAUAAAGCUUGUUGCTT against Trmt2a	-2.26 (active)
GGAAAUGAGUGAAGAUGAATT against Cdk11b	-0.186 (inactive)
GGGUUCAUUUCUCAAAAUUTT against Nol7	-0.831 (inactive)
GGGAAGUAGCCAUCACACCTT against Ttbk1	0.768 (inactive)
GGUUCUAGGACCUAUUUUGTT against Cep57	1.87 (inactive)
GCUGGUAGCAUUCUUAUCCTT against Xylt2	0.529 (inactive)
GGCUCAGAAGAAAAUGGAUTT against Kcnk4	0.166 (inactive)
GUGCUUUCGUGUUUUUCAATT against Klrb1b	-0.388 (inactive)
UAGAAUUGAUUGAGGACUCTT against Ly6c1	0.602 (inactive)
GGUCUGCUCAAUGCUAUCATT against Olfr918	-1.47 (inactive)
GGGUAUAUUUGGAACUACGTT against Ppa1	-1.2 (inactive)

Sequence	z-score
GUCAUGGUAGGGAUUUACATT against Taar4	-2.83 (active)
GUCUCUUUGCCCUGUGCUATT against Vmn1r239-ps	0.0206 (inactive)
GGCGAGAAGGAAAUGUACATT against Arpc3	2.62 (active)
GGAUGGAUUACUGAAAGUUTT against Wdr35	0.715 (inactive)
GGACAAGACCAGCAAAUACTT against Six6	-1.58 (inactive)
GCAAUUCAGCUUAUAAGCATT against Mterf2	-2.79 (active)
GCAGACGACAAGUUCUACATT against Tbcb	-0.666 (inactive)
GGAGCUUAGCCUCUGUAUGTT against Gatd3a	-0.86 (inactive)
CCUCAAACCAUCAACAACCTT against Six3	-2.04 (active)
CAGGAUUCCUUGGACAUACTT against Olfr477	-0.559 (inactive)
GGAAUUCUACCUGAAAAUCTT against Arel1	0.122 (inactive)
GGGUGAGAAAAUUCACGAGTT against Tubg2	0.536 (inactive)
CCUAGAUUCUCCAAACUAATT against D630029K05Rik	-0.238 (inactive)
CGUGAAUCACUAUACAUAATT against A630052C17Rik	-1.39 (inactive)
GGACAACCACUUUAAGCUUTT against Tars2	1.04 (inactive)
CGAUGCUGUUCUUCAAUGUTT against Krt222	1.23 (inactive)
GGCAGAUGGCCGAAUUGAUTT against Rest	-1.13 (inactive)
CGCGACAGAAUCAGUACAATT against Hnf4g	2.17 (active)
GCCAAAUUGUCCCGGGCAUTT against Usp39	0.457 (inactive)
GGAAACAAGGAUAUUCUUUTT against Fanca	0.859 (inactive)
GGUGGCAUUAAGGAAAUCATT against Olfr147	-0.0185 (inactive)
GGCAUCAAAAAGCAGACAATT against Erich2	-1.98 (inactive)
CCUCAAAUUAUUGUUGGCATT against Ppip5k1	-2.07 (active)

Sequence	z-score
GCUAAUAUGCCACUGCCCGTT against Pls3	1.55 (inactive)
GUGGAAGACUUCACCGGACTT against Arxes1	2.01 (active)
GGACAACUUUGAGGAGAUGTT against Tubg2	3.23 (active)
GGUGGACAAGACUAAAACATT against Podxl	-0.253 (inactive)
CCACCGGAUCGAAGACAGUTT against Tanc2	-1.28 (inactive)
GGAUGGUACAGGUCUGGUGTT against Fgfr3	4.82 (active)
CGAUGGAAGUUUAAACCUCTT against Htr1a	0.326 (inactive)
GGACAUCUGUGUUAAAUUUTT against Npy1r	-0.47 (inactive)
GCGGAUGAUCAAGAAUCGATT against Atf6b	-0.421 (inactive)
GGCUGUCUUAUUAAAGCUATT against A730013G03Rik	-2.19 (active)
GGAUCCUGUUAAGAUUAUCTT against Phykpl	-0.0411 (inactive)
GCAGAACUUGACCACUGCCTT against Defb2	2.58 (active)
GGCACAAGAGCAAAGGCUUTT against Gmppb	-0.575 (inactive)
CCAUGGAAUUCAAUUCCUUTT against Vmn2r66	0.0798 (inactive)
GGAUUUUCCAGGCAUGAGGTT against Ehd3	-2.24 (active)
GCUUUCGCCAAUAAAAAAGTT against Slc13a2	0.265 (inactive)
CCUCCUAAGGAUGAAGAUUTT against Calml4	0.654 (inactive)
CCUGCUUGCCAACACCAUATT against Slc39a13	-2.2 (active)
GGACAAUUGCCUUUUGACATT against Thbs3	0.146 (inactive)
GCUGGUAAACAUAGGUGGCTT against C1qtnf4	2.18 (active)
GGAGGUAGAAAAGACAAAATT against Jrk	1.96 (inactive)
GGAAUACAAACUGCUGUACTT against Urgcp	0.138 (inactive)
GGACUUCAGAGUGGACAUUTT against Sec16b	-0.19 (inactive)
